Rows were chosen to be rich in hits. Some 2.3% of all compounds tested hit in one or more screens of this group.
Rango release inh – inhibitors of RanGTP-induced Rango-importin beta complex dissociation; Biochemical FRET Rango-importin beta, RanGTP-induced dissociation; actives 0.071% (n = 340,000); Potency, µM (series often up to 46.1 µM), for inactives: top-dose activity change, negative = inhibition; O95149+P62826; calls by dose curve; also: % of control where 0% means no effect; nearly all actives have a fitted effect of over 45% in size
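Compounds sat 5 min at room temperature with 0.1 uM Rango biosensor plus 0.25 uM importin beta, then FRET pre-read. RanGTP-RCC1 (0.6 uM Ran, 2mM GTP, 0.2 uM RCC1) added for 45 min, and the CFP/YFP post-read measured blocked complex dissociation.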
Nrf2 activator – Nrf2 pathway activation. Potency, µM (highest dose often 46.1 µM), for inactives: at the highest dose activation, usual class: activators. AREc32 ARE-luciferase reporter (MCF7-derived line), luminescence, 24 h. AID 624171. actives 0.31% (n = 410,000); also: % of control where 0% means no effect; nearly all actives have a fitted effect of over 65% in size
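Nrf2 activation is followed as ARE-luciferase induction in the AREc32 line after one day of compound treatment; luminescence is read with Steady-Glo.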
Nrf2 block – inhibitors of Nrf2 signaling; Potency, µM (highest dose often 46 µM), for inactives: at the highest dose activity change, negative = inhibition, hits mostly inhibitors; actives 2.1% (n = 360,000); AID 504444; A549 ARE-Fluc reporter, luciferase luminescence, 18-24 h; also: % is scaled to controls: 0 for no effect and ±100 for the full control effect; nearly all actives have a fitted effect of over 60% in size
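Quantitative HTS in A549 cells stably bearing an antioxidant response element-firefly luciferase construct. Inhibition of Nrf2-driven transcription was scored by luminescence after 18-24 h of compound exposure at 37 °C.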
Rango-impB inh – Rango-importin beta binding inhibition. Potency, µM (titrated, usually from 92.2 µM), for inactives: at the highest dose inhibition of complex formation. AID 540263. actives 0.031% (n = 340,000). Rango CFP/YFP FRET sensor + importin beta, 45 min. Q14974; calls by dose curve;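 also: 0% = DMSO wells and 100% = buffer wells lacking importin beta; nearly all actives have a fitted effect of over 15% in size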
Target sequence (Q14974 whole entry, looked up): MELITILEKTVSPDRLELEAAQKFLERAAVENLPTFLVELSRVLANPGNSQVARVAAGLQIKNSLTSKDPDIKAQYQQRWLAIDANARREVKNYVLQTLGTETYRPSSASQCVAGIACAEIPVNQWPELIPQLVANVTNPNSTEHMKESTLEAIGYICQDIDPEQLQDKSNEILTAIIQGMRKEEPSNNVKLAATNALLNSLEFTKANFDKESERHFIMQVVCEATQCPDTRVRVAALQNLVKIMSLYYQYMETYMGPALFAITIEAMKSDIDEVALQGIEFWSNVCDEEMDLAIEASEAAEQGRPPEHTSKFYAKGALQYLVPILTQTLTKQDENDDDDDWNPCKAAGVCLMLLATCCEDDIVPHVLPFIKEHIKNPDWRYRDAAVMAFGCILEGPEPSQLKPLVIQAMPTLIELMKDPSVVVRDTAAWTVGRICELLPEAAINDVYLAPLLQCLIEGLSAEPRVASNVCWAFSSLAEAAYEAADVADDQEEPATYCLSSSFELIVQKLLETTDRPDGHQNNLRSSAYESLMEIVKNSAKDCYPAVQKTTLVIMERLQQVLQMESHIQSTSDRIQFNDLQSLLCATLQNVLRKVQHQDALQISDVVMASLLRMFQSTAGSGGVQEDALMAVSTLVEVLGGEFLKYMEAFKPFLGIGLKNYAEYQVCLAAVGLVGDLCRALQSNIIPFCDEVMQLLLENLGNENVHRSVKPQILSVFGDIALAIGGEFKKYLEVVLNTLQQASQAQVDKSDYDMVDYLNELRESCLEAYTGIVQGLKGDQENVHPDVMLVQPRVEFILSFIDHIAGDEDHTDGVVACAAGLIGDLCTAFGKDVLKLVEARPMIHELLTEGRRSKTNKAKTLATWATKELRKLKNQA
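Inhibition scored from the CFP 486 nm/YFP 530 nm FRET ratio 45 min after adding 0.125 microM importin beta to 50 nM Rango biosensor preincubated 5 min with compound (room temperature, PBS with DTT, Tween-20, BSA). No-importin wells as positive control.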
A549 tox – counter-screen for Nrf2 inhibitors: cytotoxicity in A549 cells. A549 ARE-Fluc cells, CellTiter-Fluor viability, 18-24 h. Potency, µM (series often up to 46 µM), inactives show top-dose activity change, negative = cytotoxicity, actives largely listed as inhibitors. actives 0.16% (n = 390,000); also: % is scaled to controls: 0 for no effect and ±100 for the full control effect
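A549 ARE_Fluc cells in 5% FBS OPTI-MEM were exposed to compounds in concentration-response for 18-24 h at 37 deg C. Viability was read by CellTiter-Fluor fluorescence (Ex 405/Em 525) after 30 min, before the luciferase read.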
* hit, by the source's call; ? = inconclusive; nt = no result shown; [ ] = remark or other dose. Unless noted, calls follow the shape of the dose curve; as a rule, active = well fitted curve in the direction sought with a large enough effect; inconclusive = small, poorly fitted or top-dose-only effect, or another doubt; inactive = no such curve, though single readings can be large; an effect the other way counts as inactive or inconclusive. Potency is read from the fitted curve at half-maximal effect.

SMILES	Rango release inh	Nrf2 activator	Nrf2 block	Rango-impB inh	A549 tox
COC(=O)C1=C(C)NC2=C(C(=O)CCC2)C1c1cn(Cc2ccc(Br)cc2)nc1-c1ccccc1 (centres undefined)	?	0%	?	?	-14%
CCC1([N+](=O)[O-])COC(C=Cc2ccccc2)OC1 (centres undefined)	-3%	4%	?	0%	2%
C[C@@H]1CC[C@]2(C(=O)O)CC[C@]3(C)C(=CCC4[C@]56CC[C@@](O)(OC5)C(C)(C)C6CC[C@]43C)C2[C@H]1C (some centres undefined)	-6%	0%	15µM*	0%	-25%
O=C(NC(=S)Nc1ccccc1Br)c1ccco1	6%	14µM*	?	4%	8%
Cc1cccc(CCNC(=O)c2nn(C)c3c2CSc2ccccc2-3)c1	nt	3%	4%	nt	4%
O=C(Nc1ccc(SC(F)F)cc1)c1ccc2c(=O)n3c(nc2c1)CCC3	-11%	7%	5.8µM*	-2%	?
Cc1ccccc1S(=O)(=O)Cc1ccc(C(=O)N2CCN(c3cccc(C)c3C)CC2)o1	-3%	-1%	10µM*	-2%	?
O=C(Nc1sc2c(c1C(=O)NCC1CCCO1)CCCC2)c1cccs1 (centres undefined)	?	5%	21µM*	?	-14%
CCOc1ccccc1NC(=O)CN(c1ccc(C)cc1)S(=O)(=O)c1c(C)noc1C	7%	0%	16µM*	0%	-4%
O=C(c1[nH]c(C(F)(F)F)nc1-c1ccccc1)N1CCN(c2ncccc2C(F)(F)F)CC1	nt	0%	nt	nt	nt
Cc1ccc(NS(=O)(=O)c2cccc(C(=O)NC3CC3)c2)c(C)c1	-1%	-1%	?	-2%	1%
C=C1C(=O)C2=CC1CCC(=O)C1(C)CCC(OC(C)=O)C(C)(C)C1CC2O (centres undefined)	26%	?	15µM*	1%	?
COc1ccccc1OCC(=O)NNC(=O)CCCC(=O)NNC(=O)COc1ccccc1OC	-4%	-1%	-11%	-4%	-1%
COc1ccc(S(=O)(=O)NCCCCC(=O)O)cc1C(=O)O	?	0%	16µM*	?	-33%
C=CC(=O)Nc1cccc(Nc2nc(N[C@H]3CC[C@H](N(C)C)CC3)nc3c2ncn3C(C)C)c1	1%	-3%	0.58µM*	2%	2.6µM*
CCOc1ccc(C(=O)NCC(c2ccc3c(c2)OCO3)N2CCN(c3ccccc3F)CC2)cc1 (centres undefined)	nt	4%	nt	nt	-19%
Cc1cc(/C=C2/C(=N)N3C(=NC2=O)SN=C3S(C)(=O)=O)c(C)n1-c1ccc(F)cc1	?	0%	18%	?	?
Cc1ccc(Cl)cc1N1CCN(C(=O)COc2ccc(S(=O)(=O)NC(C)C)cc2)CC1	9%	0%	21µM*	1%	-10%
Cc1ccc(-n2c(O)c(/C=N/Nc3ccc(S(=O)(=O)N4CCOCC4)cc3[N+](=O)[O-])c3ccccc3c2=O)c(C)c1	-22%	14%	18µM*	0%	?
CC(/C=N/NC(=O)Cc1cccs1)=C\c1ccco1	-13%	14µM*	26%	-4%	-13%
Cc1cc2c(Nc3ccccc3O)ncnc2s1	nt	11µM*	nt	nt	nt
COc1ccc(OC)c(C2SCCN2S(=O)(=O)c2cccc(C(F)(F)F)c2)c1 (centres undefined)	-2%	-1%	21µM*	0%	-7%
Cn1c(SCc2ccc(F)cc2)nc2ccc(C(=O)NCc3ccc(Cl)cc3)cc21	nt	3%	15µM*	nt	2%
CN(C)c1ccc(/C=C(/NC(=O)c2ccccc2)C(=O)N2CCCC2)cc1	-12%	0%	5%	?	-9%
C/C(=N\NC(=O)CSc1nc2ccccc2s1)c1ccco1	-8%	7.1µM*	8%	-3%	19%
SMILES	Rango release inh	Nrf2 activator	Nrf2 block	Rango-impB inh	A549 tox
Cc1ccc(S(=O)(=O)c2cccc(S(=O)(=O)N3CCOCC3)c2)cc1S(=O)(=O)N1CCOCC1	6%	0%	15%	3%	-10%
Cc1ccc(C(=O)Nc2ccc(S(=O)(=O)NCc3ccco3)cc2)cc1	6%	4%	14%	-6%	-2%
CN(C(=O)c1cccc(NC(=O)Cc2ccc(NC(=O)C3CCN(C(=O)CCc4ccccc4)CC3)cc2)c1)C1CCC1	1%	7%	-22%	0%	-2%
CCCCCCCCN1C(=O)[C@H](CC(=O)N2CCSCC2)C[C@@]2(C(=O)OC)CCCCC=C12	nt	0%	nt	nt	nt
O=C(NCc1ccco1)/C(=C/c1cccc(C(F)(F)F)c1)c1nc2ccccc2[nH]1	?	?	-2%	?	1%
C[n+]1ccccc1/C=C/c1ccc(F)c(F)c1	4%	0%[9.22 µM]	-14%	-1%	6%
O=C(/C=C\Nc1ccccc1Br)c1ccc2c(c1)OCO2	-12%	0%	2.1µM*	?	-5%
CC(Sc1nc(=O)cc(N)n1CCc1ccccc1)C(=O)Nc1ccccc1C#N (centres undefined)	nt	0%	28%	nt	-5%
C=C1C(O)[C@@H]2O[C@]3(CC[C@H](/C=C/C(C)[C@@H]4CC(C)=CC5(O[C@H](C[C@@](C)(O)CO)CCC5O)O4)O3)CC[C@H]2O[C@@H]1C(O)CC(C)[C@H]1OC2(CCCCO2)CCC1C (some centres undefined)	19%	?	?	-3%	?
COc1ccccc1CNC(=O)[C@@H](NC(=O)C1CCN(C(=O)[C@@H]2CCCN2)CC1)C(C)C	12%	-1%	5%	-3%	-6%
CSCCC(c1nnnn1C1CCCC1)N1CCN(C/C=C/c2ccccc2)CC1 (centres undefined)	nt	1%	nt	nt	nt
Cc1ccc(S(=O)(=O)Nc2nc3ccccc3nc2NCc2ccco2)cc1	?	22µM*	?	?	-4%
COc1cccc(-n2cc(C(=O)Nc3ccccc3C(N)=O)c3ccccc3c2=O)c1	nt	12%	-12%	nt	-11%
COc1cc2ncnc(N(C)Cc3cccs3)c2cc1-c1ccc2c(c1)OCO2	nt	nt	-10%	nt	8%
COc1ccc(CCNc2ncnc3cc(OC)c(OC)cc23)cc1OC	-3%	1%	21µM*	0%	-2%
O=C1CN(C(=O)CSc2nc(-c3ccc(Cl)cc3)cs2)c2ccccc2N1	0%	4%	23µM*	2%	1%
COc1cccc(-c2nc(C(=O)NCC3CCCO3)cc3c2[nH]c2ccccc23)c1 (centres undefined)	-2%	0%	21µM*	-1%	-16%
N#Cc1ccc(NS(=O)(=O)c2ccc3c(c2)CCC(=O)N3)cc1	nt	nt	0%	nt	-3%
O=C(NCc1cccnc1)c1ccc(COc2ccccc2Br)cc1	9%	0%	?	3%	-3%
c1ccc(N(c2ccccc2)c2nc(N3CCCC3)nc(-n3ccnc3)n2)cc1	3%	-1%	23µM*	-2%	?
COC(=O)c1sccc1NC(=O)c1ccc(C)o1	-23%	?	-8%	0%	-3%

Compound activity deposited in PubChem BioAssay by National Center for Advancing Translational Sciences (NCATS).
